Assay outcomes deposited in PubChem by National Center for Advancing Translational Sciences (NCATS).
Pf growth 96h = P. falciparum growth inhibition at 96 hour, primary screen for plastid delayed-death inhibitors; P. falciparum luciferase reporter growth, 96 h; Potency, µM (titrated, usually from 28.7 µM), for inactives: at the top dose activity change, negative = inhibition, usual class: inhibitors; hit rate 6.9% among 320,000; AID 504834
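Luminescence readout: decreased luciferase signal marks inhibited growth of reporter-expressing P. falciparum in infected red cells (2% hematocrit, 0.05% parasitemia final), exposed to compound two generations (96 h, 37 C, 5% CO2).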
Pf growth 48h = inhibits P. falciparum growth in the first generation, 48 h | P. falciparum luciferase growth in erythrocytes, 48 h | Potency, µM (doses to about 28.7 µM), inactives show top-dose activity change, negative = inhibition, hits mostly inhibitors | hit rate 5.9% among 310,000 | AID 504832
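In quantitative HTS format, infected erythrocytes bearing luciferase-reporter parasites were treated for a single generation at 37 C. Luminescence after adding detection reagent served as the growth measure.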
Vaccinia Venus = vaccinia inhibition (Venus reporter) | Vaccinia virus Venus reporter expression, fluorescence | Potency, µM (doses to about 36.5 µM), for the others: at the highest dose activity change, negative = inhibition, hits mostly inhibitors | hit rate 0.46% among 330,000; calls by dose curve; tested in A549 cells; also: nearly all actives have a fitted effect of over 30% in size
VACV mCherry inh = inhibitors of vaccinia virus infection (mCherry reporter signal) | hit rate 0.63% among 310,000 | Vaccinia virus mCherry reporter infection, fluorescence | Potency, µM (titrated, usually from 36.5 µM), inactives show at the highest dose activity change, negative = inhibition, hits mostly inhibitors; calls by dose curve; tested in A549 cells; also: nearly all actives have a fitted effect of over 35% in size
AMA1-RON2 inh = inhibitors of Plasmodium falciparum AMA1-RON2 interaction; AlphaScreen AMA1-biotinylated RON2 peptide binding; Potency, µM (highest dose often 58.2 µM), for inactives: at the highest dose activity change, negative = inhibition, usual class: inhibitors; hit rate 0.2% among 360,000; AID 720542;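 also: 0% = vehicle wells and -100% = peptide control; nearly all actives have a fitted effect of over 45% in size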
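AMA1 (3D7) with his tag at 25 nM final met compounds first, then biotinylated RON2 peptide at 25 nM; detection used donor plus acceptor beads, 10 µg/mL apiece, read by AlphaScreen after 30 min at room temperature.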
* hit, by the source's call; [ ] = remark or other dose. Only some compounds are listed: those with a hit (about 8.7% of all), similar ones and a draw of the others. Unless noted, calls follow the shape of the dose curve; as a rule, active = well fitted curve in the direction sought with a large enough effect; inconclusive = small, poorly fitted or top-dose-only effect, or another doubt; inactive = no such curve, though single readings can be large; an effect the other way counts as inactive or inconclusive. Unless noted, % is scaled to controls: 0 for no effect and ±100 for the full control effect; potency is read from the fitted curve at half-maximal effect.

How did Cc1ccc2c(c1C)NC(=O)C21N2CCCC2C(C(=O)c2ccc3ccccc3c2)C12C(=O)Nc1ccccc12 (stereo not given) do in these assays?
Pf growth 96h: 9.3µM*; Pf growth 48h: 9.3µM*; AMA1-RON2 inh: -13%

What do the screens show for `CC1(C)Cc2c(sc(NC(=O)/C=C/C(=O)O)c2C#N)CO1`?
Pf growth 96h: 2.9µM*; Pf growth 48h: 4.1µM*; AMA1-RON2 inh: -2%

Results for CCC1CN(CCNC(=O)c2cccnc2OC)Cc2cc(OC)ccc2O1 (stereo not given) ?
Vaccinia Venus: -1%; VACV mCherry inh: -13%

Results for Cc1ccc(-c2nc3scc(CCNS(=O)(=O)c4ccc(C)c(C)c4)n3n2)cc1 ?
Vaccinia Venus: -13%; VACV mCherry inh: -7%

How did CCC(C)(C)n1nnnc1C(c1ccc(OC)c(OC)c1)N1CCN(c2ccc(F)cc2)CC1 (stereo not given) do in these assays?
Pf growth 48h: 13µM*; Vaccinia Venus: -6%; AMA1-RON2 inh: -13%

How did Cc1ccccc1NC(=O)c1c(C)nc(SCC(=O)OCc2ccccc2)c(C#N)c1-c1ccc(F)cc1 do in these assays?
Pf growth 96h: inconclusive; Pf growth 48h: 13µM*; Vaccinia Venus: -8%; VACV mCherry inh: -13%; AMA1-RON2 inh: 13%

What do the screens show for `Cc1ccc(N(C(=O)Cc2c[nH]c3ccccc23)C(C(=O)NC2CCCCC2)c2ccco2)cc1` (stereo not given)?
Pf growth 96h: inconclusive; Pf growth 48h: 10µM*; AMA1-RON2 inh: -7%

How did O=C(NCCc1ccccc1)C(c1ccccc1)N(C(=O)c1csnn1)C1CC1 (stereo not given) do in these assays?
Pf growth 96h: inconclusive; Pf growth 48h: -15%; Vaccinia Venus: -10%; VACV mCherry inh: -13%; AMA1-RON2 inh: -6%

How did Cc1cc(C)n(/N=C/c2cccs2)c(=O)c1C#N do in these assays?
Pf growth 96h: inconclusive; Pf growth 48h: -12%; AMA1-RON2 inh: 3%

What do the screens show for `Cc1cccc2nc(Cn3c(=O)n(-c4ccc(Cl)cc4)c(=O)c4c5c(sc43)CCC5)cc(=O)n12`?
Vaccinia Venus: -2%; VACV mCherry inh: -9%

What do the screens show for `COc1ccc(CNC(=O)C(c2ccco2)N(Cc2cccs2)C(=O)Cc2cccs2)cc1` (stereo not given)?
Pf growth 96h: inconclusive; Pf growth 48h: inconclusive; Vaccinia Venus: -15%; VACV mCherry inh: -25%; AMA1-RON2 inh: -1%

How did COc1ccc(C(=S)N2CCOCC2)cc1OC(=O)c1ccc(C)cc1 do in these assays?
Pf growth 96h: 2.9µM*; Pf growth 48h: -18%; Vaccinia Venus: -9%; VACV mCherry inh: inconclusive; AMA1-RON2 inh: -5%

How did CCOC(=O)C1=C(C)N=c2s/c(=C\c3cccc(OCC(=O)O)c3)c(=O)n2C1c1ccccc1OC (stereo not given) do in these assays?
Pf growth 96h: inconclusive; Pf growth 48h: inconclusive; AMA1-RON2 inh: 42%

What do the screens show for `CCOC(=O)c1c(C)[nH]c(C)c1S(=O)(=O)N1CCCC(C(=O)NCc2cccc(OC)c2)C1` (stereo not given)?
Vaccinia Venus: 2%; VACV mCherry inh: -2%

What do the screens show for `CCNc1nc(CSc2ccccc2)nc2sc(C)c(C)c12`?
Pf growth 96h: inconclusive; Pf growth 48h: inconclusive; Vaccinia Venus: -18%; VACV mCherry inh: -18%; AMA1-RON2 inh: -12%

Results for Cc1ccccc1-c1nc(S(=O)(=O)c2ccc(Br)cc2)c(NCc2cccnc2)o1 ?
Pf growth 48h: 13µM*; AMA1-RON2 inh: -7%

Results for COc1cccc(/C=C2\SC(=O)N(CCC(=O)N3CCCCC3CCO)C2=O)c1 (stereo not given) ?
Pf growth 96h: 10µM*; Pf growth 48h: inconclusive; AMA1-RON2 inh: 10%

What do the screens show for `CCOc1ccc(-c2cn3c(n2)sc2cc(C(=O)NCCC4=CCCCC4)ccc23)cc1`?
Vaccinia Venus: -22%; VACV mCherry inh: -13%

How did C#CCOCCOCCOCCNc1nc(N2CCN(C(=O)CCCCCCCCCCNC(=O)[C@H](CCCCN)n3cc(CCO)nn3)CC2)nc(N2CCN(C(=O)CCCCCCCCCCNC(=O)[C@H](CCCCN)n3cc(C[C@@H](C)CC)nn3)CC2)n1 do in these assays?
Pf growth 96h: inconclusive; Pf growth 48h: 7.4µM*; Vaccinia Venus: 10µM*; VACV mCherry inh: -27%; AMA1-RON2 inh: inconclusive

What do the screens show for `CCN(CC)S(=O)(=O)c1cccc(NC(=O)c2cc(-c3cccs3)nn2-c2ccccc2)c1`?
Pf growth 96h: 12µM*; Pf growth 48h: -19%; Vaccinia Venus: -10%; VACV mCherry inh: inactive; AMA1-RON2 inh: -6%

Results for COc1ccc(N2CCN(c3ccc(NC(=O)/C=C\C(=O)O)cc3)CC2)cc1 ?
Pf growth 96h: inconclusive; Pf growth 48h: 3.3µM*; AMA1-RON2 inh: -29%
